Reference: PubChem BioAssay (EPA / NIEHS)
The source made the active and inactive calls. The calls were made as follows: active = hit-call score of the fitted dose curve at least 0.9, where 1 is the maximum; inactive = score below 0.9.

Test: ATG_M_32_CIS: Attagene CIS-FACTORIAL HepG2 Assay for M32 Transcription Factor (Internal Marker) (AID 2282949);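 also: background control marker of the multiplexed CIS panel rather than a real target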
Conditions: HepG2 Attagene cis-factorial M32 reporter, mRNA; actives raise or lower the signal
Procedure: ATG_CIS is a cell-based, multiplexed-readout assay that uses HepG2, a human liver cell line, with measurements taken at 24 hours after chemical dosing in a 24-well plate.ATG_M_32_CIS is one of 52 assay component(s) measured or calculated from the ATG_CIS assay. It is designed to make measurements of mRNA induction, a form of inducible reporter, as detected with fluorescence intensity signals by Reverse transcription polymerase chain reaction (RT-PCR) and Capillary electrophoresis technology.Data from the assay component ATG_M_32_CIS was analyzed into 1 assay endpoint. This assay endpoint, ATG_M_32_CIS, was analyzed with bidirectional fitting relative to DMSO as the negative control and baseline of activity. Using a type of inducible reporter, measures of mRNA for gain or loss-of-signal activity can be used to understand the background control at the transcription factor-level as they relate to the gene . Furthermore, this assay endpoint can be referred to as a secondary readout, because this assay has produced multiple assay endpoints where this one serves a background control function. To generalize the intended target to other relatable targets, this assay endpoint is annotated to the background measurement intended target family, where the subfamily is internal marker.
Human liver HepG2 cells are transiently transfected with multiple reporter transcription units (MRTUs) in 6-well plates using FuGene 6 reagent (Roche; 3 ml FuGene/1 mg DNA). The MRTU constructs are regulated by a cis-regulating element (promoter). […] A major difference between the CIS and TRANS system is that in CIS activities of endogenous TFs are measured, whereas the TRANS assay evaluates changes in activities of exogenous, chimeric NR-Gal4 proteins. […] At the end of 24 hour incubation, total RNA was isolated using TriZol reagent (Invitrogen). The isolated RNA is then reverse-transcribed using oligo(dT) primer and Mo-MLV reverse transcriptase (Invitrogen) with DNAse I (Ambion) treatment for 30 min. The one-tenth of the produced cDNA was amplified by PCR using Taq DNA polymerase (Invitrogen) and two reporter sequence-specific primers. The PCR products were fluorescently labeled by primer extension with 6-arboxyfluorescein (6-FAM) 5'-labeled reporter sequence-specific primer (2 min at 95 C, 20 s at 68 C and 10 min at 72 C) and these products were digested with 5U of HpaI (New England Biolabs) for 2h at 37 C. The fragments were purified using Qiaquick PCR columns (Qiagen), analyzed on an ABI 3130xL genetic analyzer (Applied Biosystems) with peak positions identified by using a set of X-rhodamine (ROX)-labeled MapMarker1000 molecular weight standards (BioVentures). The raw capillary electrophoresis data was processed using Attagraph software (Attagene).

outcome, inactive:
Cn1cnc([N+](=O)[O-])c1Sc1ncnc2nc[nH]c12, CCn1nc(Cc2ccccc2)cc1C1CCN(C[C@H]2C[C@H](N(C)[C@@H](C(=O)O)C(C)C)C[C@@H]2c2cccc(F)c2)CC1, C[C@](N)(Cc1ccc(O)c(O)c1)C(=O)O, CC(C)=CCCC(C)CCO (stereo not given), CC(C)(O)c1coc(S(=O)(=O)NC(=O)Nc2c3c(cc4c2CCC4)CCC3)c1, O=C(O)CC(O)C(=O)O (stereo not given), CCNc1ccccc1, CCOc1cccc(-n2cc(C(=O)N3CCN(c4cc(C(=O)O)c5ccccc5c4)CC3)nc2-c2ccc(C)cc2)c1, O=C(NS(=O)(=O)/C=C/c1ccccc1)c1ccc(F)cc1Cl, C=CC(=C)CCC=C(C)C, CCOC(=O)c1ccc(C2CCC(NC[C@H](O)COc3ccc(O)c(NS(C)(=O)=O)c3)CC2)cc1 (stereo not given in full), CCC(C)(C)C(=O)O[C@H]1C[C@@H](C)C=C2C=C[C@H](C)[C@H](CC[C@@H]3C[C@@H](O)CC(=O)O3)[C@H]21, CCCCCCCCCCCCCCCO, CCCCCCc1ccc(O)cc1O, O=c1[nH]c2ccc(S(=O)CCN3CCC(Cc4ccc(F)cc4)CC3)cc2o1 (stereo not given), COCCOCCOCCOC, COc1ccc(-n2nc(C(F)F)cc2-c2ccc(S(C)=O)cc2)cc1 (stereo not given), CCCN(C1CCN(C(=O)C2CCNCC2)CC1)[C@@H]1CCc2ccc(OC)cc2C1, CC(C)=CCC/C(C)=C/CO, CC(=O)c1ccc2c(c1)[C@H](NC(=O)c1ccc(F)cc1)[C@@H](O)C(C)(C)O2, CCOCCO, Cc1ccc(N)cc1O, C1N2CN3CN1CN(C2)C3, O=P(OC(CCl)CCl)(OC(CCl)CCl)OC(CCl)CCl, CN(C)c1ccc(N=NS(=O)(=O)O)cc1, CC(C)CCO, CC[C@H]1OC(=O)[C@H](C)[C@@H](O[C@H]2C[C@@](C)(OC)[C@@H](O)[C@H](C)O2)[C@H](C)[C@@H](O[C@@H]2O[C@H](C)C[C@H](N(C)C)[C@H]2O)[C@](C)(O)C[C@@H](C)C(=O)[C@H](C)[C@@H](O)[C@]1(C)O, Clc1nc(Cl)c(Cl)c(Cl)c1Cl, CCCCCCCCCCCCc1ccccc1, Oc1ccc2c(c1)-c1ccccc1C2, O=C(CCCCCCCCc1cccnc1)N1CCC(C=C(c2ccccc2)c2ccccc2)CC1, Cn1c(=O)c2c(ncn2C)n(C)c1=O, COC(=O)c1ccccc1O, CC(O)CN(CCN(CC(C)O)CC(C)O)CC(C)O (stereo not given), O=C1OC(=O)C2C3C=CC(C3)C12 (stereo not given), O=C1CCCCCN1, CC(=O)OCCC(C)C, CCCCCCCCO, On1ccccc1=S, C=CCCCCCCCCC(=O)O
